Records with an inconclusive call do not appear. The source made the active and inactive calls. Calls come from the whole dose curve; as a rule, active = well fitted curve in the direction sought with a large enough effect; inconclusive = small, poorly fitted or top-dose-only effect; inactive = flat fitted curve, though single readings scatter.
Assay: Quantitative high throughput screen for delayed death inhibitors of the malarial parasite plastid: Hit Validation with Dd2 at 96hr using Flow Cytometry
Conditions: P. falciparum Dd2 growth; parasitemia, lower = inhibition: at 50 µM (top of the series)
Source text: The goal of this screen is to discover new antimalarial compounds that act by inhibiting the development of the apicoplast organelle in the malarial parasite Plasmodium falciparum. Some antibiotics, such as azithromycin and tetracycline, are known to interfere with the apicoplast translational machinery, and have a potent antimalarial effect. […] We developed a cell-based quantitative high throughput screen that leverages this "delayed death" phenotype to enrich for compounds that target the apicoplast. To detect small molecules that cause the delayed death phenotype, erythrocytes infected with firefly luciferase-expressing parasites were incubated with compounds for either one or two generations, corresponding to 48 and 96 hours, respectively. Growth inhibition was detected by a decrease in luciferase activity. Compounds that inhibited parasite growth in the second generation at least five-fold more potently than in the first generation were defined as delayed death inducing. These compounds were selected for confirmatory screening using a flow cytometry based assay. This hit validation assay used the Dd2 cell line and measured at 96 hours. NIH Molecular Libraries Probe Production Network [MLPCN] NIH Chemical Genomics Center [NCGC] MLPCN Grant: R21 NS059500 Assay Provider: David Fidock and Eric Ekland, Columbia University
Test compounds were diluted in 20 microliters of complete media (RPMI 1640 with 0.5% w/v Albumax (GIBCO), 24 mM sodium bicarbonate (Sigma) and 10 ug/mL gentamycin (Gibco)) in clear 384-well plates (Greiner). All liquid handling was conducted using a Bio Tek Precision 2000 pipetting system. Twenty microliters of infected erythrocytes, 0.2% parasitemia (for 48 hour time points) or 0.1% parasitemia (for 96 hour time points) were added to the compound dilutions (1% hematocrit, final concentration; 40 microliters, total culture volume). The assay plates were incubated for 48 hours, or 96 hours, at 37 masculine C in a humidified chamber (Billups- Rothenberg, Del Mar, CA, USA), gassed with 5%CO2/5%O2/ 90%N2. After two generations (96 hours), 5 microliters of culture were harvested and transferred to a second 384 well plate for fluorescent staining. Samples were stained with 30 microliters of 2 x SYBR Green I (Invitrogen) and 150nM MitoTracker Deep Red (Invitrogen) diluted in 0.9% NaCl, 0.2% dextrose (Baxter) supplemented with 2.5% Fetal Calf Serum (Gibco) (saline/FCS). Mature erythrocytes lack nuclei and mitochondria, therefore only parasitized erythrocytes retain the SYBR Green I and MitoTracker Deep Red. After 30 minutes at 37 masculine C, the stained cells were diluted in an additional 60 microliters of saline/FCS. The samples were harvested directly from the 384 well plate using a Hypercyt High Capacity Flow Platform (Intellicyt) paired with a C6 Flow Cytometer (Accuri). The flow cytometry files were analyzed using FlowJo software (FlowJo).

Row | SMILES | Potency | parasitemia, lower = inhibition
1 | N#Cc1cccc(NC(=O)Cn2c3[n+](c4ccc(C(F)(F)F)cc42)CCCCC3)c1 | 0.424 µM (active) | –
2 | COc1ccc2cc3cc(C(=O)Nc4ccc5c(c4)OCO5)oc3nc2c1 | 24.9 µM (active) | –
3 | COc1ccc(CNC(=O)C2CCC(CNS(=O)(=O)c3cccc4cccnc34)CC2)cc1 (configuration not stated) | 38.9 µM (active) | –
4 | Cc1ccc(-n2c(-c3ccc(Cl)cc3)c[n+]3c2CCC3)cc1 | 0.0825 µM (active) | –
5 | COc1ccc(C(=O)N2CCN(S(=O)(=O)c3ccc(C)cc3C)CC2)cc1OC | 29.7 µM (active) | –
6 | CC(C)C(=O)NCCSc1c[nH]c2ccccc12 | 5.01 µM (active) | –
7 | CCCCN(CCCNC(=O)c1ccc(CS(=O)(=O)c2ccc(OC)cc2)o1)Cc1ccccc1 | 1.66 µM (active) | –
8 | Cc1ccc(S(=O)(=O)Nc2ccc(C(=O)Nc3ccncc3)cc2)cc1 | 14 µM (active) | –
9 | Brc1cccc(OCCCCN2CCCCC2)c1 | 2.79 µM (active) | –
10 | O=C(Nc1ccccc1N1CCOCC1)c1cccc(S(=O)(=O)N2CCOCC2)c1 | 10.6 µM (active) | –
11 | CC(=O)NC[C@@H]1CN(c2ccc(N3CCOCC3)c(F)c2)C(=O)O1 | 18 µM (active) | –
12 | CCOc1ccc(NC(=O)C[n+]2ccc(N(C)C)cc2)cc1 | 0.121 µM (active) | –
13 | COc1cccc(CN2CCN(c3nc4nonc4nc3N3CCCCC3)CC2=O)c1 | 5.78 µM (active) | –
14 | Cc1sc2nc[nH]c(=O)c2c1-c1ccc(Cl)cc1 | 9.78 µM (active) | –
15 | COc1ccc(Nc2nnc(-c3ccc(C)cc3)c3ccccc23)cc1C(=O)N1CCCCC1 | 25.7 µM (active) | –
16 | O=C(c1ccc([N+](=O)[O-])cc1)n1nc(-c2ccccc2)nc1NCc1ccc(F)cc1 | 24.6 µM (active) | –
17 | CCCCN(CCCNC(=O)C1CCN(C(=O)c2cc3sccc3n2C)CC1)Cc1ccccc1 | 0.389 µM (active) | –
18 | Cc1ccc(CN2CCC(n3nccc3NC(=O)c3ccccc3C)CC2)o1 | 12.8 µM (active) | –
19 | CCCCOc1ccc(N2C(N)=NC(N)=NC23CCCCC3)cc1 | 4.34 µM (active) | –

Row | SMILES | Potency | parasitemia, lower = inhibition
20 | CCc1nc(SCC(=O)Nc2ccc(N(C)C)cc2)n[nH]1 | 15.1 µM (active) | –
21 | CCC(=O)OC1C(N(C)C)CC(C)O[C@H]1O[C@H]1[C@H](C)[C@@H](O[C@H]2CC(OC)[C@@H](O)C(C)O2)[C@H](C)C(=O)O[C@@H](CC)[C@](C)(O)[C@@H](O)[C@H](C)C(=O)[C@@H](C)C[C@]1(C)O (some centres not stated) | 4.56 µM (active) | –
22 | Cc1c(F)c(N2CCNC(C)C2)cc2c1c(=O)c(C(=O)O)cn2C1CC1 (configuration not stated) | 0.479 µM (active) | –
23 | O=C(CNC(=O)C1CCCCC1)OC(C(=O)c1ccccc1)c1ccccc1 (configuration not stated) | – | 0.991 (active)
24 | COCCNC(=O)c1cccc(OC2CCN(Cc3cccc(SC)c3)CC2)c1 | – | 1.86 (inactive)
25 | Clc1ccc(-c2c[n+](Cc3ccc(Cl)cc3Cl)c3n2CCCCC3)cc1 | 0.244 µM (active) | –
26 | CCOc1ccc(S(=O)(=O)Nc2cc(S(=O)(=O)N(CC)CC)ccc2N2CCCC2)cc1 | 13.9 µM (active) | –
27 | CN(C)c1ccc(CN(C(=O)c2ccccc2Br)C2CCS(=O)(=O)C2)cc1 (configuration not stated) | 29.1 µM (active) | –
28 | CCOC(=O)c1ccc2c(c1)n(CC)c(/C=C/N(C)c1ccccc1)[n+]2CC | 0.185 µM (active) | –
29 | COc1ccccc1N1CCN(CCC(=O)Nc2ccc(F)cc2)CC1 | 8.91 µM (active) | –
30 | COc1ccc(NC(=S)N2CCC(Cc3ccccc3)CC2)cc1OC | – | 0.714 (active)
31 | CC1=Nc2cc(C(=O)N3CCCC3)ccc2Sc2ccc(C)cc21 | – | 0.0412 (active)
32 | CCCc1c(CC)c(=N)c2ccccc2n1C | 0.113 µM (active) | –
33 | CO[C@@H]1[C@@H](OC2OC(C)C(OC3CC(C)(O)C(OC(=O)CC(C)C)C(C)O3)C(N(C)C)C2O)[C@@H](CC=O)C[C@@H](C)C(=O)/C=C\C2O[C@H]2C[C@@H](C)OC(=O)C[C@H]1OC(C)=O (some centres not stated) | 0.0981 µM (active) | –
34 | COc1ccc2c(ccc[n+]2CC(=O)c2ccccc2)c1 | 5.18 µM (active) | –
35 | O=C(CSc1ccc(-c2cccnc2)nn1)Nc1ccccc1C(F)(F)F | 6.51 µM (active) | –
36 | c1csc(CNc2ncnc3nc[nH]c23)c1 | 31.3 µM (active) | –
37 | CCOc1ccc(C(=O)Nc2ccc(N3CCN(C)CC3)cc2)cc1 | – | 0.471 (active)

From PubChem BioAssay AID624337 (National Center for Advancing Translational Sciences (NCATS), 2012)
